The campaign covered roughly 370,000 compounds. About 3,300 (0.89%) were called active.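 The calls were made as follows: active = activation above the mean of all tested compounds plus 3 SD, computed per campaign excluding outliers beyond control limits (cut at about 13% in these data); inactive = the rest.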 The entries come from a sample that favours actives as a whole.
molecular target: Kallikrein-7 (Homo sapiens) (UniProt P49862); test: proKLK7 zymogen activators, primary screen, biochemical, fluorescence intensity (AID 652039); settings: purified proKLK7, EDANS-DABCYL substrate fluorescence; at 7 µM; active compounds read high; 100% is mature enzyme control, 0% vehicle
Sequence (P49862 whole entry, looked up): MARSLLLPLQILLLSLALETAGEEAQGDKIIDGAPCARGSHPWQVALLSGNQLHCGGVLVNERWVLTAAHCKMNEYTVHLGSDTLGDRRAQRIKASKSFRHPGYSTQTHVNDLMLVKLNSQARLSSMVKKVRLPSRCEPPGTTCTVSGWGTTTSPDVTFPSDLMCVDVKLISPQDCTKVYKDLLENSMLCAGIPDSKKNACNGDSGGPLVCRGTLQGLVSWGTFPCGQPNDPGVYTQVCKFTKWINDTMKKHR

activation, inactive:
COc1cccc(CSc2nnc(-c3cccnc3)n2Cc2ccccc2)c1 -0.18%
COc1ccc(CCNC(=O)COc2cc(C)cc3oc(=O)c(C)c(C)c23)cc1OC -0.02%
Cc1ccc(S(=O)(=O)c2cc3c(=O)n4cccc(C)c4nc3n(CCc3ccccc3)c2=N)cc1C 0.37%
Clc1ccc(-n2c(SC/C=C/c3ccccc3)nnc2-c2ccco2)cc1 0.14%
Cc1cc(C(=O)OCC(=O)N2C(C)CCCC2C)c2ccccc2n1 (stereo unspecified) -1.23%
COC(=O)[C@@]12CCCCC=C1N(CCc1ccc(Cl)cc1)C(=O)[C@H]2CC(=O)NCc1ccc(OC)c(OC)c1 -0.01%
O=C(NCc1cccnc1)c1cc(S(=O)(=O)N2CCOCC2)c(Cl)cc1Cl -0.01%
O=C(NCCN1CCN(Cc2ccccc2)CC1)c1cc2c(=O)[nH]c3ccccc3c2s1 -1.14%
CCc1cc(=O)oc2cc(C)cc(OC(C)C(=O)O)c12 (stereo unspecified) 3.59%
CCn1c2ccccc2c2cc(NC(=O)CSc3nnc(-c4ccccc4)n3-c3ccc(C)cc3)ccc21 -0.54%
CCOC(=O)[C@]12CCCC3=C1N(CCC3)C(=O)[C@@H](CC(=O)N1CCSCC1)C2 -0.2%
O=C1CC[C@@H](COc2ccc3[nH]cc(-c4ccccc4)c3c2-c2ccccc2)N1 -1.38%
CCc1c(C)nc2c(OC)cccc2c1Cl 0.96%
C=CCN1[C@H](CC(C)C)COc2cccc(N3CCCC3)c2S1(=O)=O 0.16%
CC(=O)C[C@@H]1OC[C@H](C)N1S(=O)(=O)c1ccc(C)cc1 -0.26%
COc1ccc(-n2c(COc3ccccc3)nnc2SCC(=O)Nc2ccc3c(c2)OCO3)cc1 0.59%
Cc1ccc2cc(C#N)c(NCCNC(=S)NCCCN3CCOCC3)nc2c1 1.07%
CCc1cc(=O)oc2cc(C)cc(OCC(=O)N3CCC[C@@H]3C(=O)O)c12 2.84%
COc1cccc(C(=O)OCc2cc(=O)oc3c(C)c(C)ccc23)c1OC 0.12%
COc1cccc(/C=C2\CC3(OC(C)=O)CCCN2C3)c1 (stereo unspecified) 0.57%
Cc1cc(OCC(=O)NCC(O)c2ccccc2)c2c(C)c(C)c(=O)oc2c1 (stereo unspecified) 0.58%
O=C1NC(c2ccncc2)Nc2sc3c(c21)CCCC3 (stereo unspecified) 1.14%
Cc1cccc(C(=O)Nc2c(-c3ccc(F)cc3)nc3ncccn23)c1 8.91%
CC(C)(C)c1ccc(CSc2nnc(-c3cccs3)o2)cc1 -0.23%
O=C(CN1CCCc2ccccc21)NCc1ccc(F)cc1 -0.07%
CC(=O)OC12CCCN(C1)/C(=C/c1ccncc1)C2 (stereo unspecified) 0.51%
CC(C)Oc1cc(F)ccc1-c1cc(C(=O)Nc2cccc(Cl)c2)[nH]n1 -0.65%
C=CCn1c(SCC(N)=O)nnc1-c1ccccc1OC -0.28%
Cc1ccccc1CS(=O)(=O)Cc1ccc(C(=O)Nc2ccc(Cl)cc2)o1 3.6%
C=CCN1C(=O)[C@@H](CC(=O)NCC2CCCCC2)[C@]2(C(=O)OC)CCCCC=C12 0.16%
Cc1cc(C)c2c(NC(=O)C3CC3)nn(C)c2n1 -0.27%
C[C@@H](Nc1nc(-c2ccccc2)nc2c1oc1ccccc12)C(=O)O -0.64%
CN1C(=O)c2cc(NS(C)(=O)=O)ccc2OC[C@@H]2O[C@@H](CC(=O)NCc3ccc(-c4ccccc4)cc3)CC[C@H]21 -0.3%
CCOCCCNC(=O)c1cn(CC(C)C)c(=O)c2c1c1ccccc1n2C -1.85%
Nc1nc2ncccn2c1-c1ccccc1 5.34%
C=CCN1C(=O)[C@@H](CC(=O)NCCCCc2ccccc2)[C@]2(C(=O)OCC)CCCCC/C=C/12 0.05%
Cc1ccccc1CN1CCCCC(NC(=O)c2cccc(C#N)c2)C1=O (stereo unspecified) -1.15%
C/C(=N\NC(=O)CNc1cccc2ccccc12)c1ccc(Br)s1 2.95%
CCN(CC(=O)Nc1c(F)cccc1F)C(=O)c1ccc(-c2ccccc2)cc1 0.37%
CCCSc1ncccc1C(=O)O 0.67%
O=C(c1c[nH]c2ccccc12)N1CCC(Oc2cccnc2)CC1 0.8%
Cc1nn2c(=O)cc(COC(=O)c3ccc(NC(=O)C(C)(C)C)cc3)nc2s1 -0.47%
O=C(CSc1nc2c(c(=O)[nH]1)CCCC2)N1CCCCC1 0.8%
O=S1(=O)c2ccc(N3CCN(Cc4ccccc4F)CC3)cc2Oc2ccccc2CN1Cc1cn(Cc2ccc(Cl)cc2)nn1 -0.98%
COc1ccc(S(=O)(=O)n2cnc3ccccc32)c(C)c1 -0.43%
CCOC(=O)C1=C(C)OC(N)=C(C#N)C1c1cncc(-c2ccc(F)cc2)c1 (stereo unspecified) 0.49%
O=C1CCC2(CCC(c3ccc(Cl)cc3)CC2)N1CCO (stereo unspecified) -0.69%
Nn1c(SCC(=O)Nc2cccc3ccccc23)nnc1-c1cc(-c2ccc(F)cc2)n[nH]1 0.42%
COc1ccc(N2CCN(CCNS(=O)(=O)c3ccc(Cl)s3)CC2)cc1 -0.36%
O=C(CSc1nnc(-c2ccccc2)n1Cc1ccco1)Nc1ccccc1-c1ccccc1 0.13%
Cc1cc(C(F)(F)F)c(C#N)c(SCC(=O)NC2CC2)n1 -0.4%
Cc1ccc(OCc2nnc(NC(=O)OCC(C)C)s2)cc1 -0.08%
O=C(CSc1nnc(COc2ccccc2)n1-c1ccc(Cl)cc1)Nc1ccc2c(c1)OCO2 0.41%
Cc1cc2nc(C(F)(F)F)cc(-c3cccs3)n2n1 -1.33%
CN(C)c1ccc(C2Nc3ccccc3C(=O)N2NS(=O)(=O)c2ccccc2)cc1 (stereo unspecified) 4.94%
Cc1cc(-c2nnc(SCC(=O)Nc3ccc(S(N)(=O)=O)cc3)n2N)n[nH]1 -0.95%
CCOc1ccc(S(=O)(=O)NCCC(=O)NCC2CCCO2)cc1 (stereo unspecified) 0.66%
Cc1cc(=O)oc2c3c(cc(OCC(=O)NCC(O)c4ccccc4)c12)OC(C)(C)CC3 (stereo unspecified) -10.6%
C=CCN(C(=O)[C@@H](CCCC)[C@@H](O)c1ccc(Cl)cc1)c1ccccc1 0.33%
COc1ccc(C(=O)N2CCCN(C)CC2)c(OC)c1 -0.04%
CCC(C)(C)NC(=O)C(c1ccccn1)N(C(=O)c1csnn1)c1ccccc1 (stereo unspecified) 0.19%
CC(C)CSc1nnc(-c2cccnc2)n1Cc1ccccc1 -0.36%
CCOC(=O)C1(Cc2ccccc2)CCN(Cc2cn(C(C)=O)c3ccccc23)CC1 0.56%
CCCCCCNC(=O)O[C@H]1CN(C(=O)OC(C)C)N(C(=O)OC(C)C)[C@@H]2CN(S(=O)(=O)c3ccc(C)cc3)C[C@]12O -0.38%
O=C(CN1CCC(NC(=O)NCc2ccccc2)CC1)Nc1ccc2c(c1)OCCO2 0.32%
C=CCN1CN(S(=O)(=O)c2ccc(OC)cc2)c2nc3ccccc3nc21 2.35%
CCOC(=O)N1CCN(C(=O)C[C@H]2C[C@@]3(C(=O)OC)C(=C[C@H](C(C)(C)C)O[C@@H]3C)N(Cc3ccc(Cl)cc3Cl)C2=O)CC1 0.88%
Cc1ccccc1CN1CCCCC(NC(=O)Nc2ccccc2F)C1=O (stereo unspecified) 0.62%
Cc1ccc(O)c(CCc2ccccc2)n1 -0.18%
Cc1ccc(-c2nnc(SCC(=O)Nc3ccc(Oc4ccccc4)cc3)n2Cc2ccco2)cc1 -0.21%
COc1ccc(C(=O)COC(=O)c2ccc3ccccc3n2)cc1 0.19%
O=C(CSc1nc2sc3c(c2c(=O)n1-c1ccccc1)CCCC3)NN=Cc1ccc(OCc2ccccc2)cc1 -0.01%
COc1cccc2cc(C(=O)N3CCN(C(=O)c4ccccc4)CC3)c(=O)oc12 -0.14%
Cc1ccccc1NC(=O)Cn1c(=O)n(CC2CCCO2)c(=O)c2ccccc21 (stereo unspecified) 0.23%
COc1cccc(-c2nc3n(n2)C(c2ccccc2Cl)C(C(N)=O)=C(C)N3)c1 (stereo unspecified) 0.67%

activation, active:
CC1CCCN(C(=O)c2cc(-c3ccco3)nc3ccccc23)C1 (stereo unspecified) 38.3%
CC(C)Cc1nc(Nc2ccc(S(=O)(=O)N3CCCC3)cc2)c2nnn(Cc3ccccc3)c2n1 18%
Cc1cccn2c(=O)c3cc(C#N)c(=NC(=O)c4cccnc4)n(CC4CCCO4)c3nc12 (stereo unspecified) 17.3%
CNc1cncc(-c2cccc(C(=O)N3CCOCC3)c2)n1 49.4%
COc1cccc(NC(=O)CN(C)C(=O)/C=C/c2cc(OC)ccc2OC)c1 58%
COC(=O)C1=NN(c2ccccc2)C2C(=O)N(c3ccccc3OC)C(=O)C12 (stereo unspecified) 20.8%
CCCCc1cc(=O)oc2cc(C)cc(OCc3nn[nH]n3)c12 12.8%
Cc1cc(C)c2c(n1)nn1c(-n3ccnc3)cc(C)nc21 15.7%
CC(=O)Oc1ccc2c(C)c(CC(C)O)c(=O)oc2c1 (stereo unspecified) 57.1%
COCc1cc(=O)[nH]c2cc(NC(=O)C(F)(F)F)c(C)cc12 466%
CCOC(=O)c1c(NC(=S)Nc2ccccc2)sc2c1CCN(C)C2 33.8%
CN(C(=O)c1cc2c(=O)n3ccccc3nc2s1)C1CCCCC1 25.8%
O=c1oc2c(CN3CCCCC3)c(O)ccc2c2c1CCCCC2 68.2%
CCCCCn1c(=O)c(C(=O)OCC)c(Cl)c2ccccc21 27.6%
COC(=O)c1c(C)c(C)nc(N)c1C#N 33.8%
Cc1ccc(C2Nc3ccccc3C(=O)N2CCN2CCNC2=O)cc1 (stereo unspecified) 39.3%
CC(=O)Nc1ccc(S(=O)(=O)NCC(=O)OCc2cc(=O)oc3ccc4ccccc4c23)cc1 273%
C[C@@H]1C(c2ccc(F)cc2)=NN(c2ccc(Br)cc2)[C@H]1C(=O)N1CCOC1=O 37.1%
CCOC(=O)C1=C(O)/C(=C/c2ccc(OCC(=O)Nc3ccc(C)cc3)cc2)N=C1C 31.9%
CC1(C)Oc2ccc3ccc(=O)oc3c2/C(=N/O)C1=O 206%
COc1ccc(-c2cc(C(=O)n3cnc4ccccc43)c3ccccc3n2)cc1 20.8%

From PubChem BioAssay AID652039 (The Scripps Research Institute Molecular Screening Center, 2013)
